# The full list was thinned out, with hits kept by preference.
# ALOX12 inh – Primary qHTS assay for inhibitors of human arachidonate 12S-lipoxygenase (ALOX12): Round 2; Potency, µM (highest dose often 108 µM), without a hit: at the highest dose activity change, negative = inhibition, usual class: inhibitors; AID 1671190, 2021; hit rate 1.1% among 580,000; purified 12hLO, xylenol orange hydroperoxide absorbance; note: potency is the fitted concentration of half-maximal effect
# Target sequence (P18054 whole entry, looked up): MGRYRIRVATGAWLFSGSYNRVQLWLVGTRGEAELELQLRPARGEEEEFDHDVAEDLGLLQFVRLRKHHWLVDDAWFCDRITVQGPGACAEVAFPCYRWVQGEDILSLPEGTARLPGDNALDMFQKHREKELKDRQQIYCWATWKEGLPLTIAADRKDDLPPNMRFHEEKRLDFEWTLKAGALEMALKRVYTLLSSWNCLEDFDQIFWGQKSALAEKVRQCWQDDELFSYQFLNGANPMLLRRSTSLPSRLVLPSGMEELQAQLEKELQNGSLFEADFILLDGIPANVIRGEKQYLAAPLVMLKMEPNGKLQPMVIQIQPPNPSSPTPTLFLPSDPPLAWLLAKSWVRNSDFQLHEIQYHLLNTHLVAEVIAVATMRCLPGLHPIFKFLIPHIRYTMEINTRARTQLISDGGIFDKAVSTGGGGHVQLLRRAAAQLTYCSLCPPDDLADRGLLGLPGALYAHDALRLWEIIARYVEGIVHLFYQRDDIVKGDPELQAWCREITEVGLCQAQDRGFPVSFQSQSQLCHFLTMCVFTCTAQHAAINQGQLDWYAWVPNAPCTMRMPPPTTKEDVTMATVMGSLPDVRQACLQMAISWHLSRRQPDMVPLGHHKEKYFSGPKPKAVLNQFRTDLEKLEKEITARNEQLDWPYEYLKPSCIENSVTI
#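 Purified human 12hLO at 150 nM in 25 mM Hepes, 0.01% Triton X-100, pH 7.0, preincubated 15 min at room temperature with compound. Reaction started with 40 uM arachidonic acid, 30 min at room temperature. Hydroperoxide measured by Fe-xylenol orange, 573/405 nm absorbance ratio.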
# HT1080-NT tox – qHTS for induction of synthetic lethality in tumor cells producing 2HG: qHTS for the HT-1080-NT fibrosarcoma cell line | HT-1080-NT fibrosarcoma viability, CellTiter-Glo ATP luminescence, 48 h | Potency, µM (highest dose often 46.1 µM), without a hit: at the top dose activity, negative = less viability, hits mostly cytotoxic | hit rate 1.6% among 360,000 | AID 686970, 2013;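 note: NT is the 2HG producing partner of a matched IDH1 knockdown line; potency is the fitted concentration of half-maximal effect; 0% = DMSO-treated cells and -100% = media-only wells without cells; nearly all actives have a fitted effect of over 55% in size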
#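 HT-1080-NT; 750 cells/well; 5% FBS RPMI; 48 h compound, 37 degrees C; CellTiter-Glo luminescence; curve fitting and curve-class assignment.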
# DT40 TDP1 CPT – qHTS for Inhibitors of human tyrosyl-DNA phosphodiesterase 1 (TDP1): qHTS in cells in presence of CPT. Potency, µM (series often up to 46.2 µM), inactives show at the highest dose activity change, negative = growth inhibition, most hits filed as inhibitors. hit rate 12% among 420,000. chicken DT40 Tdp1-/-;hTDP1 cells + 20 nM CPT, ATP luminescence, 48 h; note: potency is the fitted concentration of half-maximal effect; nearly all actives have a fitted effect of over 55% in size
#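 Chicken DT40 Tdp1-/- cells complemented with human TDP1, 400 cells/well, exposed to compounds plus 20 nM camptothecin for at least 48 h at 37 C; viability read as ATP content by CellTiter-Glo luminescence.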
# HT1080 IDH1KD tx – qHTS for induction of synthetic lethality in tumor cells producing 2HG: qHTS for the HT-1080-IDH1KD cell line. HT-1080 IDH1 knockdown viability, ATP luminescence, 48 h. Potency, µM (doses to about 46.1 µM), without a hit: at the top dose activity, negative = toxicity, most hits filed as cytotoxic. hit rate 2% among 360,000. AID 686971, 2013;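 note: potency is the fitted concentration of half-maximal effect; 0% = DMSO wells and -100% = cell-free medium wells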
#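 IDH1KD HT-1080 cells, 750/well, RPMI + 5% FBS; compound pinned after 2 h settling; 48 h, 37 °C; CellTiter-Glo luminescence; % activity normalised to DMSO and no-cell wells; curves fitted, classed by r2 and efficacy.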
# TDP1 cell noCPT – qHTS for Inhibitors of human tyrosyl-DNA phosphodiesterase 1 (TDP1): qHTS in cells in absence of CPT | Potency, µM (doses to about 46.2 µM), for inactives: at the highest dose activity change, negative = growth inhibition, hits mostly inhibitors | DT40 Tdp1-/- hTDP1 cells, no CPT, ATP luminescence, 48 h | hit rate 15% among 420,000; note: potency is the fitted concentration of half-maximal effect; nearly all actives have a fitted effect of over 55% in size
#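 Readout: luminescence from CellTiter-Glo after 30 min in the dark at RT. Cells: DT40 Tdp1-/- with stable hTDP1, 400/well. Exposure: compounds alone, ≥48 hr, 37 °C.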
# IL-1B inflam inh – qHTS for Inhibitors of Inflammasome Signaling: IL-1-beta AlphaLISA Primary Screen; THP-1 LPS/ATP IL-1B secretion, AlphaLISA, 16 h; hits give low values; activity change, % at 57.5 µM; hit rate 4.7% among 360,000; AID 743279, 2014; in the data active = activity change below about -50%; inconclusive = mostly about -30% to -49%
#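 Secreted IL-1B measured by AlphaLISA bead assay after 16 h compound exposure of THP-1 cells; compounds (final up to 57.5 uM) added 1 h before LPS (250 ng/mL) and ATP (1.25 mM) stimulation; lower signal means less secretion.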
# Starred values were filed as active, the others as inactive; ? = inconclusive; . = no result shown; [ ] = another dose, or the depositor's remark. Unless noted, calls come from the whole dose curve; as a rule, active = well fitted curve in the direction sought with a large enough effect; inconclusive = small, poorly fitted or top-dose-only effect, or another doubt; inactive = no such curve, though single readings can be large; an effect the other way counts as inactive or inconclusive. Unless noted, % is set by controls: 0 for no effect and ±100 for the full control effect.
SMILES,ALOX12 inh,HT1080-NT tox,DT40 TDP1 CPT,HT1080 IDH1KD tx,TDP1 cell noCPT,IL-1B inflam inh
CCC(=O)N1CCC2(CC1)CC(N1CCCCC1)CCO2 (stereo not given),36%,.,.,.,.,.
CC(=O)c1ccc(OCC(O)COc2ccc(C(C)=O)cc2)cc1,20%,2%,-23%,-2%[9.24 µM],-26%,10
COc1ccc(S(=O)(=O)N2CCCC2C(=O)Nc2nnc(-c3cccnc3)s2)cc1 (stereo not given),40µM*,-2%,-29%,12%,-29%,29
Cc1cccc(NC(=O)N(Cc2cc3cc(C)ccc3[nH]c2=O)CC2COCCO2)c1 (stereo not given),12%,-22%,?,-17%,23µM*,-73*
CC(C)(C)OC(=O)N1CCC(c2c(C(=O)NCCc3ccccc3)cnn2-c2ccc(F)cc2)CC1,1%,.,?,.,16µM*,.
c1ccc2c(c1)[nH]c1c(N3CCN(C4CCCCC4)CC3)ncnc12,-15%,?,?,-22%,15µM*,7
CCOC(=O)c1cc(-c2ccccc2)n(CC(=O)Nc2ccc(CC)cc2)c1C,-15%,.,8.2µM*,.,16µM*,.
Cc1ccc(S(=O)(=O)N2CCCC2C(=O)Nc2nc3c(s2)CCCC3)cc1 (stereo not given),0%,-1%,?,-23%,23µM*,-4
CCN(CC)S(=O)(=O)c1ccc(N=NC2=C(O)CC(C)(C)CC2=O)cc1,-17%,-7%,?,4%,?,-55*
CCOCCCNC(=O)N1CCC(c2noc(-c3cnccn3)n2)C1 (stereo not given),7%,.,.,.,.,.
C=CCOc1cccc(C2/C(=C(\O)c3ccc4c(c3)OCCO4)C(=O)C(=O)N2CCN2CCOCC2)c1 (stereo not given),?,2%,0%,2%,27%,0
O=C(N/N=C\c1ccc(-c2cccc(Cl)c2)o1)C(=O)NC1CCCC1,-4%,?,-28%,19%,?,-7
C=CCn1cc(/C=N/NC(=O)COc2cccc3cccnc23)c2ccccc21,-5%,?,15µM*,-24%,16µM*,-14
C#CCN(C[C@@H]1[C@@H](OC(=O)NCc2ccc(OC)c(OC)c2)[C@@H](OC(=O)NCc2ccc(OC)c(OC)c2)Cn2c(=O)n(CCCCCC)c(=O)n21)S(=O)(=O)c1ccc(C)cc1,-3%,0%,6%,11%,-28%,-3
CC(=O)NCCc1ccc(O)cc1,-30%,13%,-7%,0%,-16%,15
CCCOc1cccc(C(=O)Nc2cc(NC(=O)c3ccco3)ccc2OC)c1,-6%,9%,?,1%,?,-10
CCOC(=O)c1ccccc1NC(=O)C1CCN(c2ncnc3sc(C)c(C)c23)CC1,.,-5%,23µM*,-6%,?,54
COc1cc(/C=C/c2nc(C#N)c(NCCCN3CCOCC3)o2)cc(OC)c1OC,13%,.,.,.,.,.
COc1cc(/C=N/NC(=O)c2cc3c(ccc4ccccc43)o2)cc(OC)c1O,2%,.,.,.,.,.
CC(C)C[C@H](NC(=O)/C=C/[C@H]1O[C@@H](n2ccc(=O)[nH]c2=O)[C@H](O)[C@@H]1O)C(=O)O,-7%,21%,-1%,?,49%,-2
COC(=O)C1=C(C)N(C)C(=NCc2cccc(C(F)(F)F)c2)NC1c1cccc(F)c1 (stereo not given),1%,.,.,.,.,.

# Screening results as filed in PubChem BioAssay.
